# Test results reported in PubChem BioAssay.
# Where “and” joins values, the source holds several entries; their conditions need not be identical. Equal entries are not always repeated. For part of these data: Entries with a potency or affinity are not part of this list. Calls of active or inactive are those of the source. Unless noted, the rule behind the calls is not given here.
# What was measured:
# [1] = target: Mitogen-activated protein kinase 7 (Homo sapiens) (UniProt Q13164); assay: ERK5 transactivation activators in reporter cells, primary screen, cell-based, HTS (AID 1508626;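 active = luciferase signal above three times the same-plate solvent-only control wells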;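 note: luciferase driven by Gal4-ERK5 fusion binding five Gal4 sites before minimal TATA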); details: HeLa Gal4-ERK5 transactivation, 18 h, at 5 µM, stronger effect = higher value
# Sequence of Mitogen-activated protein kinase 7 (Homo sapiens) (Q13164 whole entry, looked up, the tested form may be a part): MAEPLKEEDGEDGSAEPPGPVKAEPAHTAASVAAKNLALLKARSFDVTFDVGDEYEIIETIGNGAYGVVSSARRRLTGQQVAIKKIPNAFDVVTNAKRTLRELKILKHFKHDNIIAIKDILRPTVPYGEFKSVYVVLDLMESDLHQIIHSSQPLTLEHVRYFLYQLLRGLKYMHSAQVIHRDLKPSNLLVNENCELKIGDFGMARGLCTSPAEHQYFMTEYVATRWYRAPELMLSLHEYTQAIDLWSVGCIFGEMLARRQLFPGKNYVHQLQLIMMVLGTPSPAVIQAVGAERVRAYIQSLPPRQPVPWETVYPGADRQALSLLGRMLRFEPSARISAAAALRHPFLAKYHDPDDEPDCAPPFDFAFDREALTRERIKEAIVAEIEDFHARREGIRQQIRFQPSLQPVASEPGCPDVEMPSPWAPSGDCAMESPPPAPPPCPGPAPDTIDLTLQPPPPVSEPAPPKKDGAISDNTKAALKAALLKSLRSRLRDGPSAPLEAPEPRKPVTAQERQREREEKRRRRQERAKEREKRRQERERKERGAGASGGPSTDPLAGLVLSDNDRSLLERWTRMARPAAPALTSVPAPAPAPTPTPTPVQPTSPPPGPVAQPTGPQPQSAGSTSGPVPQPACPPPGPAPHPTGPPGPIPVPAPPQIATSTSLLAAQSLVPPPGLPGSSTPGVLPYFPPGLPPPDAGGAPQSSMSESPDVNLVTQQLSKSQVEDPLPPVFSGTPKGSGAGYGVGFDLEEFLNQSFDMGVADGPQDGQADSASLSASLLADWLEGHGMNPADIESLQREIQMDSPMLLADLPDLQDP
# [2] = circadian clock period modulators, cell-based, LOPAC library, luminescence reporter (AID 2774); details: circadian reporter cells, at 7 µM, actives lie on both sides;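 note: values are relative to mean of DMSO wells on each plate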
# [3] = hESC survival regulators, cell-based (AID 493140); details: human embryonic stem cell survival screen; stronger effect = higher value;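 note: cells exposed to compounds for four days before counting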
# [4] = test system: Hepatitis C virus NS3 helicase; assay: HCV NS3 helicase inhibitors, primary screen, biochemical, fluorescence polarization, LOPAC1280 library (AID 687035; in the data active = inhibition above about 37%); details: Purified HCV NS3 helicase, Cy5-dT15 ssDNA binding fluorescence polarization; stronger effect = higher value; concentration not given here
# [5] = Cy5 fluorescence quenching or enhancement artefacts, artefact control for HCV NS3 helicase inhibitor project, biochemical, LOPAC1280 (AID 687037); details: Cy5-DNA-NS3h complex fluorescence interference counterscreen
# [6] = test system: Aerobactin synthetase IucA (Klebsiella pneumoniae); assay: IucA aerobactin synthetase inhibitors, biochemical, Tocris library, absorbance (AID 1345561); details: purified IucA enzyme assay, absorbance (OD) read-out; stronger effect = lower value;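 tested at 8 µM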;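 note: 100% = enzyme without compound and 0% = no enzyme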
# [7] = polyglutamine-triggered caspase-3 activation inhibitors, cell-based (AID 1583); details: polyglutamine-induced caspase-3 activation, cell assay; stronger effect = higher value;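 tested at 10 µM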
# [8] = suppressors of polyQ aggregation in yeast, 75Q-TubU reporter (AID 1593); details: Yeast 75Q polyglutamine aggregation reporter
# [9] = rescue of polyQ-huntingtin neuronal dysfunction in worms, whole organism, C. elegans mechanosensory neurons, N-terminal huntingtin (AID 1599); details: touch response, stronger effect = higher value
# [10] = inhibitors of mitochondrial cytochrome c release, biochemical, purified mitochondria (AID 1603); details: stronger effect = lower value;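 note: mouse liver mitochondria challenged with calcium chloride; signal normalized to the plate average as 100%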
# [11] = inhibitors of polyQ protein aggregation (AID 1604); details: polyglutamine-induced protein aggregation inhibition assay; stronger effect = higher value; tested at 2.5 µM
# [12] = LFS_MB_1R medulloblastoma cell growth inhibition, synergistic combos for chromothripsis tumors, cisplatin or BGB combos (AID 1671452; in the data active = inhibition above about 80%;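 note: cells exposed for 96 hours before readout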); details: LFS_MB_1R medulloblastoma cells, stronger effect = higher value
# [13] = CRL2098 osteosarcoma cell growth inhibition, synergistic combos for chromothripsis tumors, BGB or cisplatin IC20 combos (AID 1671454; in the data active = inhibition above about 80%;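 note: cells exposed for 96 h before readout; 0% = vehicle DMSO and 100% = killing by high DMSO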); details: CRL2098 osteosarcoma cells, drug combinations, stronger effect = higher value
# [14] = HD-MB03 medulloblastoma cell growth inhibition, synergistic combos for chromothripsis tumors, BGB or cisplatin IC20 combos (AID 1671455; in the data active = inhibition above about 83%;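 note: 0% = vehicle DMSO and 100% = high DMSO as cytotoxic control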); details: HD-MB03 medulloblastoma cells, stronger effect = higher value
# [15] = UWB1.289 ovarian carcinoma cell growth inhibition, synergistic combos for chromothripsis tumors, BGB or cisplatin combos (AID 1671456; in the data active = inhibition above about 80%;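 note: cells exposed to compound for four days; 0% = vehicle DMSO and 100% = killing by high DMSO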); details: UWB1.289 ovarian carcinoma cells, stronger effect = higher value
# [16] = LFS_MB_2R medulloblastoma cell growth inhibition, synergistic combos for chromothripsis tumors, cisplatin combos (AID 1671457; in the data active = inhibition above about 80%;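 note: cells exposed to compound for four days before readout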); details: LFS_MB_2R medulloblastoma cells, stronger effect = higher value
# [17] = UWB1.289_BRCA1 ovarian cancer growth, cell-based, BGB or cisplatin combinations (AID 1671459; in the data active = inhibition above about 80%); details: UWB1.289 BRCA1 ovarian carcinoma, drug combinations, stronger effect = higher value
# [18] = human astrocyte viability loss, single and combined drugs, cytotoxicity control for chromothriptic childhood tumor combination screen, cell-based, BGB or cisplatin IC20 combos (AID 1671460; in the data active = inhibition above about 80%;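 note: cells exposed to compounds for 96 hours before viability readout; 0% = vehicle and 100% = killing control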); details: Human astrocytes, drug combinations, stronger effect = higher value
# [19] = growth inhibition of RCMB18 medulloblastoma cells, cell-based, cisplatin and BGB IC40 combos (AID 1671462; in the data active = inhibition above about 80%;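 note: cells exposed to compound for four days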); details: stronger effect = higher value
# [20] = growth inhibition of CRL1545 osteosarcoma cells, cell-based, cisplatin and BGB IC20 combos (AID 1671464; in the data active = inhibition above about 80%;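 note: cells exposed to compound for 96 hours before readout; 0% = vehicle DMSO and 100% = high DMSO killing control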); details: stronger effect = higher value
# [21] = measured here: combination with cisplatin, at 0.5 µM
# [22] = measured here: combination with cisplatin, at 5 µM
compound,measurement,setting,value
CN(C)CCc1c[nH]c2ccc(Cn3cncn3)cc12,luciferase signal,[1],52 AU (inactive)
Cc1cnc(C(=O)NCCc2ccc(S(=O)(=O)NC(=O)NC3CCCCC3)cc2)cn1,period change,[2],0.035 h (inactive)
same,survival,[3],31.5 (inactive)
same,inhibition,[4],-1% (inactive)
same,fluorescence ratio (interference),[5],1 (inactive)
CN1CC(=O)N2[C@H](c3ccc4c(c3)OCO4)c3[nH]c4ccccc4c3C[C@@H]2C1=O,luciferase signal,[1],40 AU (inactive)
CN(C)CCCC1(c2ccc(F)cc2)OCc2cc(C#N)ccc21 (centres undefined),period change,[2],-0.06 h (inactive)
same,inhibition,[4],-4% (inactive)
same,fluorescence ratio (interference),[5],1 (inactive)
same,remaining activity,[6],108% (inactive)
same,luciferase signal,[1],68 AU (inactive)
NCC(O)c1ccc(O)c(O)c1 (centres undefined),period change,[2],0.075 h (inactive)
same,inhibition,[4],-3% (inactive)
same,fluorescence ratio (interference),[5],0.9 (inactive)
CC(C)NCC(O)c1ccc(NS(C)(=O)=O)cc1 (centres undefined),period change,[2],-0.07 h (inactive)
same,survival,[3],2.17 (inactive)
same,inhibition,[4],-2% (inactive)
same,fluorescence ratio (interference),[5],1 (inactive)
same,remaining activity,[6],91.3% (inactive)
O=C1CN2Cc3c(ccc(Cl)c3Cl)N=C2N1,luciferase signal,[1],40 AU (inactive)
CCCCN1CCCC1CNC(=O)c1cc(C#N)c2ccccc2c1OC (centres undefined),remaining activity,[6],113% (inactive)
CC(Cc1ccc(O)c(O)c1)(NN)C(=O)O (centres undefined),inhibition,[7],4.01%
same,score,[8],1.18
same,rescue above control,[9],-6.05
same,cytochrome c release ratio,[10],0.84
same,inhibition of aggregation,[11],15.6%
C[C@H]1O[C@H](O[C@H]2[C@H](O)[C@@H](O)[C@@H](O[C@H]3[C@H](O)[C@@H](O)C(O)O[C@@H]3CO)O[C@@H]2CO)[C@H](O)[C@@H](O)[C@@H]1N[C@H]1C=C(CO)[C@@H](O)[C@H](O)[C@H]1O (some centres undefined),luciferase signal,[1],52 AU (inactive)
CNCC[C@@H](Oc1ccccc1C)c1ccccc1,remaining activity,[6],96.2% (inactive)
same,luciferase signal,[1],64 AU (inactive)
C/C(=C\C(=O)OCCCCCCCCC(=O)O)C[C@@H]1OC[C@H](C[C@@H]2O[C@H]2[C@@H](C)[C@H](C)O)[C@@H](O)[C@H]1O,luciferase signal,[1],48 AU (inactive)
Cc1cc2c(s1)Nc1ccccc1N=C2N1CCN(C)CC1,luciferase signal,[1],136 AU (inactive)
COc1nc(C)nc(Cl)c1NC1=NCCN1,period change,[2],-0.08 h (inactive)
same,survival,[3],21 (inactive)
same,inhibition,[4],-4% (inactive)
same,fluorescence ratio (interference),[5],0.9 (inactive)
same,remaining activity,[6],93.9% (inactive)
CCN(CC)CC#CCOC(=O)C(O)(c1ccccc1)C1CCCCC1 (centres undefined),period change,[2],-0.025 h (inactive)
same,survival,[3],12.5 (inactive)
same,inhibition,[4],-3% (inactive)
same,fluorescence ratio (interference),[5],0.9 (inactive)
same,luciferase signal,[1],68 AU (inactive)
Cc1c(C(=O)NN2CCCCC2)nn(-c2ccc(Cl)cc2Cl)c1-c1ccc(I)cc1,survival,[3],93 (inactive)
same,remaining activity,[6],112% (inactive)
O=c1[nH]c(=O)n(C2CCCO2)cc1F (centres undefined),inhibition,[12]; at 0.5 µM,-5.43% (inactive) and -39.4% (inactive)
same,inhibition,"[12]; measured here: combination with BGB IC40, at 0.05 µM",2.48% and -16.7%
same,inhibition,[12]; [21],-8.32% and -55.8%
same,inhibition,[12]; [22],-0.329% and -28.6%
same,inhibition,[13]; at 0.5 µM,3.75% (inactive) and -63.9% (inactive)
same,inhibition,"[13]; measured here: combination with BGB at IC20, at 0.5 µM",7.31% and -58.1%
same,inhibition,"[13]; measured here: combination with cisplatin at IC20, at 0.5 µM",18.7% and -78.1%
same,inhibition,[14]; at 0.5 µM,1.31% (inactive) and -8.99% (inactive)
same,inhibition,"[14]; measured here: combo with BGB at IC20, at 0.5 µM",-4.63% and -10.8%
same,inhibition,"[14]; measured here: combo with cisplatin at IC20, at 0.5 µM",6.01% and -7.71%
same,inhibition,[15]; at 0.5 µM,3.3% (inactive) and -11.4% (inactive)
same,inhibition,"[15]; measured here: inhibition with BGB combination, at 0.05 µM",7.79% and -33%
same,inhibition,"[15]; measured here: inhibition with cisplatin combination, at 0.05 µM",4.79% and -22.4%
same,inhibition,[16]; at 0.5 µM,-0.54% (inactive) and -25.9% (inactive)
same,inhibition,[16]; [21],8.78% and -21.2%
same,inhibition,[16]; [22],11.8% and -36.1%
same,inhibition,"[17]; BGB combination, concentration series, at 5 µM",6.02% and -15.3%
same,inhibition,[17]; at 0.5 µM,3.23% (inactive) and -25.5% (inactive)
same,inhibition,"[17]; cisplatin combination, concentration series, at 5 µM",12% and 0.169%
same,inhibition,[18]; at 0.5 µM,4.65% (inactive) and -9.75% (inactive)
same,inhibition,"[18]; measured here: combo with BGB IC20, at 0.5 µM",0.017% and -11.8%
same,inhibition,"[18]; measured here: combo with cisplatin IC20, at 0.5 µM",11% and -8.67%
same,inhibition,[19]; at 0.5 µM,1.7% (inactive) and -8.58% (inactive)
same,inhibition,"[19]; cisplatin combo, at 5 µM",12.7% and -18.4%
same,inhibition,"[19]; measured here: BGB IC40 combination, at 0.05 µM",-6.79% and -15.3%
same,inhibition,[19]; [21],2.62% and -23%
same,inhibition,"[19]; single agent, at 5 µM",-0.936% and -12.4%
same,inhibition,[20]; at 0.5 µM,-31.3% (inactive) and -16.2% (inactive)
same,inhibition,"[20]; measured here: with BGB IC20 combination, at 0.5 µM",-54.2% and -32.2%
same,inhibition,"[20]; measured here: with cisplatin IC20 combination, at 0.5 µM",-19.9% and -9.92%
same,inhibition,"[20]; single agent, at 0.05 µM",6.98% and -30.8%
same,inhibition,"[20]; single agent, at 5 µM",-17.9% and -2.7%
CC(C)C[C@H](NC(=O)[C@@H](O)[C@H](N)Cc1ccccc1)C(=O)O,period change,[2],0.15 h (inactive)
same,inhibition,[4],-4% (inactive)
same,fluorescence ratio (interference),[5],1 (inactive)
same,remaining activity,[6],117% (inactive)
COc1c(N2C[C@@H]3CCCN[C@@H]3C2)c(F)cc2c(=O)c(C(=O)O)cn(C3CC3)c12,luciferase signal,[1],64 AU (inactive)
O=C(c1ccc(OCCN2CCCCC2)cc1)c1c(-c2ccc(O)cc2)sc2cc(O)ccc12,period change,[2],0.135 h (inactive)
same,survival,[3],4.58 (inactive)
same,inhibition,[4],-6% (inactive)
same,fluorescence ratio (interference),[5],0.9 (inactive)
same,remaining activity,[6],120% (inactive)
same,luciferase signal,[1],76 AU (inactive)
CC(C)(S)C(N)C(=O)O (centres undefined),inhibition,[7],22.3%
same,score,[8],1.79
same,rescue above control,[9],-1.67
same,cytochrome c release ratio,[10],0.98
same,inhibition of aggregation,[11],94.4%
CC[C@H]1OC(=O)[C@H](C)[C@@H](O[C@H]2C[C@@](C)(OC)[C@@H](O)[C@H](C)O2)[C@H](C)[C@@H](O[C@@H]2O[C@H](C)C[C@H](N(C)C)[C@H]2O)[C@](C)(O)C[C@@H](C)CN(C)[C@H](C)[C@@H](O)[C@]1(C)O,inhibition,[7],6.36%
same,score,[8],1.1
same,rescue above control,[9],0.7
same,cytochrome c release ratio,[10],1.04
same,inhibition of aggregation,[11],65.2%
same,luciferase signal,[1],20 AU (inactive)
CC(CCCCC(=O)Nc1ccc(C(F)(F)F)cc1)NCCc1cnc[nH]1 (centres undefined),remaining activity,[6],92.5% (inactive)
Cc1cccc(CCN2CCC(C(=O)c3ccc(NS(C)(=O)=O)cc3)CC2)n1,remaining activity,[6],104% (inactive)
